Assay outcomes (PubChem)
Most compounds without a hit are left out; they make up all but 17% or so of the library.
HepG2 tox – HepG2 cytotoxicity, counter-screen for TGF-b inhibitors. HepG2 CAGA-GFP viability, ATP luminescence, 18 h. Potency, µM (series often up to 46.1 µM), for the others: at the highest dose activity change, negative = cytotoxicity, actives largely listed as cytotoxic. 0.76% of 410,000 active. AID 588856
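HepG2 CAGA-GFP cells (1000/well, DMEM with 1% FBS) received compound, then TGF-beta at 500 pg/mL final, and were incubated 18 hours at 37 degrees C. Viability was read by CellTiter-Glo luminescence. Media-only wells were set as complete cell-killing and DMSO as no toxicity.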
S2 tox – reduces viability in counter-screen for ATXN expression inhibitors; S2 cells (HEK-293 line with an ATXN2-luciferase reporter) viability, CellTiter-Fluor protease fluorescence, 24 h; Potency, µM (doses to about 56.7 µM), actives largely listed as cytotoxic; 0.49% of 400,000 active; AID 651635; note: nearly all actives have a fitted effect of over 40% in size
DT40 TDP1 CPT – growth inhibition of DT40 Tdp1-/-;hTDP1 cells with camptothecin (screen for TDP1 inhibitors) | chicken DT40 Tdp1-/-;hTDP1 cells + 20 nM CPT, ATP luminescence, 48 h | Potency, µM (titrated, usually from 46.2 µM), for the others: top-dose activity change, negative = growth inhibition, usual class: inhibitors | 12% of 420,000 active | AID 686979; note: % is set by controls: 0 for no effect and ±100 for the full control effect; nearly all actives have a fitted effect of over 55% in size
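Chicken DT40 Tdp1-/- cells complemented with human TDP1, 400 cells/well, exposed to compounds plus 20 nM camptothecin for at least 48 h at 37 C; viability read as ATP content by CellTiter-Glo luminescence.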
TDP1 cell noCPT – qHTS for Inhibitors of human tyrosyl-DNA phosphodiesterase 1 (TDP1): qHTS in cells in absence of CPT; 15% of 420,000 active; DT40 Tdp1-/- hTDP1 cells, no CPT, ATP luminescence, 48 h; Potency, µM (highest dose often 46.2 µM), for inactives: top-dose activity change, negative = growth inhibition, hits mostly inhibitors; note: % is set by controls: 0 for no effect and ±100 for the full control effect; nearly all actives have a fitted effect of over 55% in size
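Camptothecin absent (DMSO only). Human TDP1-complemented DT40 knockout cells, 400 cells/well, 37 °C for minimum 48 hr; ATP measured via CellTiter-Glo, 30 min dark incubation, luminescence.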
TGFb SMAD3 inh – TGF-b pathway inhibition. Potency, µM (top dose mostly 46.1 µM), for inactives: at the highest dose activity, negative = inhibition, actives largely listed as inhibitors. 1.2% of 410,000 active. HepG2 CAGA-GFP TGF-b/SMAD3 reporter, GFP fluorescence, 18 h; TGF-beta stimulated, 500 pg/mL final; note: % is set by controls: 0 for no effect and ±100 for the full control effect; nearly all actives have a fitted effect of over 65% in size
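Per well, imaged GFP fluorescence of HEPG2 CAGA-GFP cells gives the signal; cells get compound, then TGF-beta (500 pg/mL final), 18 h at 37 degrees C; %Activity versus -TGF-beta and +DMSO controls.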
ATXN2 expr inh – inhibitors of ATXN2 expression | 0.72% of 360,000 active | HEK-293 ATXN2-luciferase reporter, luminescence, 24 h | Potency, µM (top dose mostly 57 µM), inactives show top-dose activity change, negative = inhibition, actives largely listed as inhibitors | AID 1745845; note: % is set by controls: 0 for no effect and ±100 for the full control effect; nearly all actives have a fitted effect of over 55% in size
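qHTS (up to 57 uM final) was run with 24 h compound exposure of reporter cells at 37 °C. Each well was multiplexed: SteadyGlo luminescence measured ATXN2-luciferase expression after a fluorogenic Gly-Phe-AFC viability readout (25 uM final).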
* = called active by the depositor; i = inactive; ? = inconclusive; / = no result shown; [ ] = remark or other dose. Calls come from the whole dose curve; as a rule, active = well fitted curve in the direction sought with a large enough effect; inconclusive = small, poorly fitted or top-dose-only effect, or another doubt; inactive = no such curve, though single readings can be large; an effect the other way counts as inactive or inconclusive. Potency is the fitted concentration of half-maximal effect.

SMILES	HepG2 tox	S2 tox	DT40 TDP1 CPT	TDP1 cell noCPT	TGFb SMAD3 inh	ATXN2 expr inh
COc1ccccc1OCCCC(=O)Nc1nnc(C2CCCO2)s1 (stereo not drawn)	-27%	?	20%	-1%	0%	0%
CCCC(=O)Nc1cc(C)c2c(=O)oc3ccccc3c2n1	2%	i	?	?	0%	10%
Cc1ccnc(NC(=O)c2cccc(S(=O)(=O)N3CCCC3)c2)c1	0%	i	-2%	15%	-3%	26%
CC(=O)Nc1cc(-c2ccccc2CN(C)C)cn2c(-c3ccc(F)c(Cl)c3)cnc12	-68%	i	?	?	?	-13%
COc1ccc(OCC(=O)NNC(=O)C(=O)Nc2cc(OC)ccc2OC)cc1	-5%	i	?	-21%	-6%	3%
Cc1ccc(-c2ccc(=O)n(Cc3cc(C)ccc3C)n2)cc1	-28%	i	?	21µM*	?	-34%
Oc1ccc2ccccc2c1/C=C/c1ccc2c(Br)cc(Br)c(O)c2n1	-83%	?	3.7µM*	5.2µM*	?	?
O=C(NCc1ccco1)c1ccc(CS(=O)Cc2ccc(Cl)cc2)o1 (stereo not drawn)	5%	?	-2%	-4%	3%	-10%
CC1CN(C(=O)c2ccc(-c3cccc(C(F)(F)F)c3)o2)CC(C)O1 (stereo not drawn)	12%	i	?	13µM*	1%	-27%
COC(=O)CCCOc1ccc(Cl)cc1Cl	/	/	14%	4%	/	/
COc1ccc(C(CNC(=O)c2ccc(S(=O)(=O)Nc3ccc(F)cc3)cc2)N(C)C)cc1 (stereo not drawn)	-28%	i	16µM*	23µM*	-19%	-19%
Cc1ccc(C)c(C(=O)CN2C3=NCCCN3c3ccccc32)c1	-50%	i	16µM*	?	-13%	-33%
Nc1c(C(=O)OCC2CCCO2)c2nc3ccccc3nc2n1C1CCCC1 (stereo not drawn)	-26%	i	?	12µM*	?	-13%
COc1ccc(C)cc1S(=O)(=O)n1cnc2ccccc21	2%	i	13µM*	15µM*	6%	9%
COC(=O)C(CC(=O)c1ccc(Br)cc1)n1ccnc1 (stereo not drawn)	7.9µM*	/	1.4µM*	1.3µM*	4.5µM*	/
C=CCOc1ccc(Br)cc1CNCCCN1CCOCC1	-3%	?	5%	?	-3%	-19%
CCc1ccc(NC(=O)C(=O)NCCOc2ccccc2Cl)cc1	7%	i	16µM*	23µM*	18%	-4%
COc1ccc(CCNC(=O)c2cc3c(=O)n(C)c4cc(Cl)ccc4c3s2)cc1OC	-18%	i	?	?	17%	-4%
O=C(Cc1csc2ccccc12)NCc1cccc(Br)c1	-13%	i	16µM*	21µM*	-2%	11%
COC(=O)C1=C(C(=O)OC)[C@]2([C@H]3CC=CCN[C@@H](Cc4ccccc4)C(=O)N3Cc3ccccc3)C=C[C@H]1O2	-2%	i	18µM*	15µM*	-33%	-16%
CCN(CC(=O)Nc1ccc(NC(C)=O)cc1)C(=O)c1ccc2ccccc2c1	4%	i	-9%	-9%	-5%	-14%
CC1CC(C)CN(C(=O)COC(=O)c2nn(C)c(=O)c3ccccc23)C1 (stereo not drawn)	39%	i	-2%	-10%	14%	4%
Cc1nc(NCc2ccco2)[nH]c(=O)c1CCC(C)C	-3%	i	?	?	-6%	-4%
O=C(Nc1ccc(-c2nc3cccnc3s2)cc1)C1CCCO1 (stereo not drawn)	-31%	i	23µM*	21µM*	4%	?
COc1cc2ccccc2cc1C(=O)Nc1ccc(N2CCN(C(=O)C(C)C)CC2)cc1	-7%	?	16µM*	10µM*	15%	/
SMILES	HepG2 tox	S2 tox	DT40 TDP1 CPT	TDP1 cell noCPT	TGFb SMAD3 inh	ATXN2 expr inh
Cc1ccc(C)c(/C=N/n2cc(-c3ccccc3)[nH]c2=S)c1	5%	i	?	?	?	1%
COc1ccccc1/C=N/NC(=O)c1[nH]c(C)c(C(=O)N/N=C/c2ccccc2OC)c1C	-15%	i	12%	-1%	-1%	-17%
COc1ccccc1OCC(=O)NNC(=S)NC(=O)c1ccco1	6%	i	?	18µM*	?	-14%
COc1ccc([C@H]2N[C@]3(CCCN(Cc4ccccc4)C3=O)[C@H]3C(=O)N(Cc4ccccc4)C(=O)[C@@H]23)cc1	-28%	i	-7%	?	?	6%
CCN(CC)S(=O)(=O)c1ccc(C(O)=C(C#N)c2nc3ccccc3n2C)cc1	-1%	?	16µM*	13µM*	3%	?
COc1ccc(CCNC(=O)c2ccc(Cn3c(SCc4ccccc4)nc4cccnc43)cc2)cc1	-18%	/	?	2.9µM*	-21%	/
Cc1ccc2c(c1)c(=O)c(S(=O)(=O)c1ccc(C)c(C)c1)cn2CC(=O)Nc1ccccc1	-6%	i	-1%	-19%	-23%	11%
Cc1cccc(OCC(O)Cn2c(=N)n(Cc3ccccc3)c3ccccc32)c1 (stereo not drawn)	-71%	i	?	21µM*	?	/
CN(c1cccc(Cl)c1)S(=O)(=O)c1cccc(C(=O)Nc2nc3ccccc3[nH]2)c1	1%	?	21µM*	23µM*	-5%	?
CCOc1ccc(N=c2scc(-c3ccc(OC)cc3)n2CCO)cc1	-32%	i	9.2µM*	?	0%	-13%
Nc1ccc(C(=O)N2CCN(S(=O)(=O)c3ccc(Br)cc3)CC2)cc1[N+](=O)[O-]	11%	i	?	?	-8%	1%
COc1ccc(S(=O)(=O)Nc2ccc(F)c(Cl)c2)cc1OC	7%	i	-13%	?	0%	-10%
